High-throughput results deposited in PubChem BioAssay by National Center for Advancing Translational Sciences (NCATS).
DT40 TDP1 CPT – DT40-hTDP1 cell growth loss with CPT | 420,000 tested, 12% active | Potency, µM (top dose mostly 46.2 µM), for the others: at the highest dose activity change, negative = growth inhibition, hits mostly inhibitors | chicken DT40 Tdp1-/-;hTDP1 cells + 20 nM CPT, ATP luminescence, 48 h; further: potency means the concentration at half of the fitted maximal effect; on the % scale 0 is the no-effect control and ±100 the full control effect; nearly all actives have a fitted effect of over 55% in size
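Chicken DT40 Tdp1-/- cells complemented with human TDP1, 400 cells/well, exposed to compounds plus 20 nM camptothecin for at least 48 h at 37 C; viability read as ATP content by CellTiter-Glo luminescence.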
IL1B secr inh – inflammasome signaling inhibition, IL-1 beta readout | THP-1 LPS/ATP IL-1B secretion, AlphaLISA, 16 h; hits give low values | activity change, % at 57.5 µM | 360,000 tested, 4.7% active | AID 743279; in the data active means activity change below about -50%; inconclusive means mostly about -30% to -49%; further: on the % scale 0 is the no-effect control and ±100 the full control effect
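Secreted IL-1B measured by AlphaLISA bead assay after 16 h compound exposure of THP-1 cells; compounds (final up to 57.5 uM) added 1 h before LPS (250 ng/mL) and ATP (1.25 mM) stimulation; lower signal means less secretion.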
TGFb SMAD3 inh – TGF-b pathway inhibition. HepG2 CAGA-GFP TGF-b/SMAD3 reporter, GFP fluorescence, 18 h; TGF-beta stimulated, 500 pg/mL final. Potency, µM (highest dose often 46.1 µM), without a hit: top-dose activity, negative = inhibition, hits mostly inhibitors. 410,000 tested, 1.2% active. AID 588855; further: potency means the concentration at half of the fitted maximal effect; on the % scale 0 is the no-effect control and ±100 the full control effect; nearly all actives have a fitted effect of over 65% in size
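HEPG2 CAGA-GFP reporter cells (1000/well, DMEM with 1% FBS) received compounds, then recombinant TGF-beta at 500 pg/mL final for 18 hours at 37 degrees C. Per-cell GFP summed per well was normalised to unstimulated and stimulated DMSO controls before curve fitting.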
TDP1 inh – inhibitors of human tyrosyl-DNA phosphodiesterase TDP1; Q9NUW8; recombinant TDP1, AlphaScreen DNA substrate cleavage; Potency, µM (titrated, usually from 130 µM), for the others: at the top dose activity change, negative = inhibition, hits mostly inhibitors; 350,000 tested, 0.28% active; further: potency means the concentration at half of the fitted maximal effect; on the % scale 0 is the no-effect control and ±100 the full control effect; nearly all actives have a fitted effect of over 40% in size
Target sequence (Q9NUW8 whole entry, looked up): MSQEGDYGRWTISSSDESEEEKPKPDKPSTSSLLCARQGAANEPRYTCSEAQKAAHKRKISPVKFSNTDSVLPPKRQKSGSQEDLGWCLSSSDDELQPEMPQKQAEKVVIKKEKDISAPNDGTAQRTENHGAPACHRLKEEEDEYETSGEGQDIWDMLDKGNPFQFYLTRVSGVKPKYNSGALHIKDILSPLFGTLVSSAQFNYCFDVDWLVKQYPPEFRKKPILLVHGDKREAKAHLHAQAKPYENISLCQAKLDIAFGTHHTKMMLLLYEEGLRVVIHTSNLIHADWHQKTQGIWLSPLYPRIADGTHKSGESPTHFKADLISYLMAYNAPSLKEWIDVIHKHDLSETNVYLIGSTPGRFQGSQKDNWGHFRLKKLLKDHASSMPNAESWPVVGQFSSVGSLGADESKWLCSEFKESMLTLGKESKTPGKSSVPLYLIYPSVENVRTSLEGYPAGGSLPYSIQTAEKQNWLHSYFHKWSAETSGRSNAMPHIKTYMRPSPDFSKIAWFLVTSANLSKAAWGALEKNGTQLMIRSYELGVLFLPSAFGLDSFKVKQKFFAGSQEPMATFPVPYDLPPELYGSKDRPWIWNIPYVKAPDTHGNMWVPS
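AlphaScreen read-out: signal falls as enzyme removes the 3' tyrosine-FITC from a 5'-biotinylated DNA oligo (15 nM, 5 min, RT). Enzyme was E. coli-made recombinant Tdp1 at 1 nM, exposed to compound for 15 min beforehand; beads 10 ug/ml, 10 min.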
HepG2 viability – counter-screen for TGF-b inhibitors: cytotoxicity in HepG2 cells; HepG2 CAGA-GFP viability, ATP luminescence, 18 h; Potency, µM (titrated, usually from 46.1 µM), for inactives: at the highest dose activity change, negative = cytotoxicity, most hits filed as cytotoxic; 410,000 tested, 0.76% active; AID 588856; further: potency means the concentration at half of the fitted maximal effect
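CellTiter-Glo luminescence gave cytotoxicity after 18 hours at 37 degrees C. The cells were HepG2 CAGA-GFP in 1% FBS DMEM, stimulated with 500 pg/mL TGF-beta after compound addition. %Activity was normalised to no-cell wells (complete cell-killing) and DMSO (no toxicity), and curves were fitted and classified.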
TDP1 cell noCPT – qHTS for Inhibitors of human tyrosyl-DNA phosphodiesterase 1 (TDP1): qHTS in cells in absence of CPT; Potency, µM (highest dose often 46.2 µM), for the others: top-dose activity change, negative = growth inhibition, hits mostly inhibitors; 420,000 tested, 15% active; AID 686978, 2013; DT40 Tdp1-/- hTDP1 cells, no CPT, ATP luminescence, 48 h; further: potency means the concentration at half of the fitted maximal effect; on the % scale 0 is the no-effect control and ±100 the full control effect; nearly all actives have a fitted effect of over 55% in size
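Compound effects on proliferation are scored in DT40 Tdp1-/-;hTDP1 cells in the absence of CPT. ATP levels (CellTiter-Glo luminescence) are recorded after a ≥48 hr, 37 °C incubation.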
Numbers without * were called inactive; ? = inconclusive; . = not tested or not shown; ! = not active in a repeat; [ ] = dose if it differs, or a comment. A selection: hits, their analogues and other compounds. The true share with any hit is near 18%. Unless noted, the call rests on the fitted dose curve; in most records, active means well fitted curve in the direction sought with a large enough effect; inconclusive means small, poorly fitted or top-dose-only effect, or another doubt; inactive means no such curve, though single readings can be large; an effect the other way counts as inactive or inconclusive.

SMILES	DT40 TDP1 CPT	IL1B secr inh	TGFb SMAD3 inh	TDP1 inh	HepG2 viability	TDP1 cell noCPT
COC(=O)c1ccc2nc(-c3ccc(F)cc3)c(Cc3ccccc3)n2c1	16.4µM*	1.1	?	.	-39.4%	23.1µM*
CC1=C(/C=C/C(C)=C/C=C/C(C)=C/CO)C(C)(C)CCC1	?	-21.3	-1.0%	11.1%[56.1 µM]	-35.5%	20.6µM*!
Cc1cccc(NC(=O)CCS(=O)(=O)c2ccc(Cl)cc2)c1	-13.5%	0.0	0.0%	.	0.9%	11.4%
COc1ccc(C(=O)N2CCC(c3nc(-c4ccc(S(=O)(=O)N5CCCC5)cc4)no3)CC2)cc1	23.1µM*	.	1.8%	2.3%	-9.8%	20.6µM*
CC(=O)Nc1cc(-c2cccc(C)c2)cn2c(-c3ccc(S(C)(=O)=O)cc3)cnc12	14.6µM*	-57.4*	?	.	-3.6%	11.6µM*
C1=CC2=NC34CCCCC3CC3=C(CCCC3)N4C2=CC1=NC1CCCCC1 (configuration not stated)	5.17µM*	-97.6*	?	.	-105.8%	5.17µM*
COc1ccc(CNC(=O)c2cc3sccc3n2Cc2ccc(F)cc2)cc1	-25.1%	.	?	3.8%	-32.7%	?
Cc1cccc(C)c1NC(=O)CNC(=O)Cc1ccccc1[N+](=O)[O-]	-0.6%	3.4	17.4%	12.1%	-32.0%	-12.3%
Cc1ccc(SCc2cc(=O)[nH]c(Nc3nc(C)c4ccccc4n3)n2)cc1	11.6µM*	-6.6	-11.0%	5.3%	-19.1%	?
O=C(NC(c1ccc(-c2ccccc2)cc1)c1cnccn1)C1CCN(Cc2cccs2)CC1 (configuration not stated)	?	-10.9	12.5%	.	-27.3%	?
Cc1ccc(NC(=O)C2CCN(S(=O)(=O)c3cccc4nonc34)CC2)c(Cl)c1	-15.1%	.	-3.7%	-4.5%	7.9%	5.3%
Cc1cc(Cl)c(OCCOCCN2CCN(C)CC2)c(Br)c1	?	-13.1	1.3%	.	-18.8%	?
Cc1ccc(S(=O)(=O)NCCc2csc(-c3ccc(Cl)cc3)n2)cc1	11.6µM*	.	11.2µM*	0.9%	-36.4%	11.6µM*
CCNC(=O)c1cc2c(c(-c3cccc(-c4cccc(C(=O)N(C)C)c4)c3)n1)[C@@H](CCO)N(S(=O)C(C)(C)C)C2 (some centres not stated)	?	-22.6	-10.0%	.	-16.4%	20.6µM*
Cc1c(C(=O)c2ccccc2C(=O)O)sc2ccccc12	-4.2%	42.8	2.9%	.	4.2%	-21.1%
Cc1cc(C)cc(CN2CCC(Oc3ccc(C(=O)N4CCCC4)cc3)CC2)c1	20.6µM*	?	-3.9%	.	-22.3%	23.1µM*
Cc1cnc(-n2ncc(C(=O)NCC(C)(C)N3CCOCC3)c2C)nc1-c1cccs1	1.1%[9.04 µM]	.	.	.	.	-6.7%
COc1ccccc1NC(=O)CSc1nc2c(oc3ccccc32)c(=O)n1-c1ccccc1F	13µM*	.	-17.4%	2.9%	-29.0%	9.2µM*
COc1ccccc1CC(=O)Nc1ccc2nc(Nc3cccc(Cl)c3)cc(C)c2c1	20.6µM*	.	0.0%	5.0%	-16.3%	16.4µM*
CCOC(=O)N1CCC(c2nc3ccccc3[nH]2)CC1	?	22.7	-8.4%	0.0%	-19.7%	-22.2%
CC(C)[N+]1(C)C2CCC1CC(OC(=O)C(CO)c1ccccc1)C2 (configuration not stated)	1.1%	.	.	12.2%	.	-11.2%
